D2 PAM-1 = potentiates the human D2 dopamine receptor allosterically. DiscoveRx D2 beta-arrestin cells, luminescence, 90 min; 100% = 57 uM dopamine signal. 360,000 compounds, 0.23% hits. potentiation, % (concentration not given with the values). P14416; in the data active means potentiation above about 50%; inconclusive means mostly about 30% to 49%
Target sequence (P14416 whole entry, looked up): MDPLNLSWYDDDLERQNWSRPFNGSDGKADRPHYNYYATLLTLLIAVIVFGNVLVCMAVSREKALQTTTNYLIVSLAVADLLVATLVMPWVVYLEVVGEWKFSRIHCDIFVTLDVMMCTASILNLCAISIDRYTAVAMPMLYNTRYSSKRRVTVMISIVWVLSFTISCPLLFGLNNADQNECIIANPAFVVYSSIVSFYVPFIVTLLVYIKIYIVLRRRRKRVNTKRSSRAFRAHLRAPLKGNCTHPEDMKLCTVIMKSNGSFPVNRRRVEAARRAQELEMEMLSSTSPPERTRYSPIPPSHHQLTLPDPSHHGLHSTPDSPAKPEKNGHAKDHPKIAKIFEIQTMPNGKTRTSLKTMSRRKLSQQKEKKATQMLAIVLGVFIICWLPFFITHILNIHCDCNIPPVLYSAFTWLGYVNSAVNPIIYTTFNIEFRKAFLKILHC
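PathHunter D2 cells, attached overnight at 37 deg C, received compound in DMSO plus dopamine at EC20 (50 nM final) for 90 min at 37 deg C. Beta-arrestin recruitment was read as luminescence after 1 h with detection reagent at ambient temperature.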
D2 PAM-2 = D2 dopamine receptor (human) potentiation | P14416 | 340,000 compounds, 0.34% hits | potentiation, % at 10 µM | HEK293 T-REx D2, calcium flux, EC20 dopamine potentiation | AID 485347;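 active means potentiation over 3 SD above the plate norm, cut at about 30% in these data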; further: 0% is about no effect
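Potentiation of an EC20 dopamine calcium response is measured in a force-coupled, tetracycline-inducible Hek293 Trex D2 line. Compound-only kinetic reads over 180 s flag agonists before dopamine addition.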
D2 antagonist = D2 dopamine receptor (human) antagonism. P14416. HEK293 TREx D2 cells, calcium flux, dopamine EC80. inhibition, % at 10 µM. 340,000 compounds, 2% hits. AID 485344; in the data active means inhibition above about 30%; inactive means below that, where a call was filed; further: 0% is about no effect
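Antagonism is scored as inhibition of an EC80 dopamine-evoked calcium signal in a force-coupled, tetracycline-inducible HEK293 T-REx D2 line, with compound present 180 s before agonist.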
D2 ag-1 = D2 dopamine receptor (human) agonism; 340,000 compounds, 0.53% hits; activation, % at 2 µM; HEK293 T-REx D2 cells, calcium flux agonist mode; P14416;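 active means activation over 3 SD above normal in the single-dose calcium agonist read, cut at about 30% in these data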; further: 0% is about no effect
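In this primary screen, compounds producing a positive calcium signal within 180 s of addition to tetracycline-induced, force-coupled HEK293 Trex D2 cells are flagged; cells are dye-loaded with a no-wash calcium kit beforehand.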
D2 ag-2 = human D2 receptor agonism in beta-arrestin assay. DiscoveRx PathHunter D2 beta-arrestin, luminescence, 90 min; 100% = 57 uM dopamine signal. activation, % (test concentration not listed). 360,000 compounds, 0.084% hits. P14416; in the data active means activation above about 40%; inconclusive means between about 15% and that limit
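Agonist mode: compounds alone added to overnight-plated D2 PathHunter cells for 90 min at 37 C, with 57 uM final dopamine (EC100) defining full response. Beta-arrestin recruitment detected by chemiluminescent reagent, read after 1 h at ambient temperature.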
Numbers without * were called inactive; ? = inconclusive; · = no result shown. This is a sample that favours compounds with a hit; in the whole collection about 2.4% have one here.

SMILES	D2 PAM-1	D2 PAM-2	D2 antagonist	D2 ag-1	D2 ag-2
Cc1nn2c(N3CCOCC3)cc(C(C)(C)C)nc2c1-c1ccc(Cl)cc1	5	2	-6	-1	-2
CCn1cc(CNC(=O)c2cc(-c3ccc(C)cc3)nc3ccc(Br)cc23)c(C)n1	·	3	·	0	·
CC1CCCCN1C(=O)Cn1c(SCC(=O)N(C)c2ccccc2)nc2ccccc21 (centres undefined)	·	0	·	2	·
COc1ccc(C)cc1NC(=O)c1cc2c(=O)n(Cc3cccnc3)ccc2nc1C	·	-6	·	1	·
Cc1ccc(C(=O)Nc2cccc(C(F)(F)F)c2)cc1Nc1cncnc1	-1	-23	33*	-1	3
Cc1ccc(CN2CCSc3ccc(C(=O)NC4CCN(Cc5ccccc5)CC4)cc32)cc1	-13	·	74*	0	-5
CSc1ncc(C(=O)NCc2ccc(Cl)cc2)c(C(F)(F)F)n1	·	-7	·	·	·
CN(C)CCNC(=O)c1coc(=O)c(Br)c1	20	4	6	0	-3
Cc1ccc(-n2ccnc(NCCc3ccc(S(N)(=O)=O)cc3)c2=O)c(C)c1	·	2	·	0	·
O=C(NC1CCN(Cc2ccc(F)cc2)CC1)c1ccccc1	-15	-20	115*	-1	-5
O=C(NNS(=O)(=O)c1ccccc1[N+](=O)[O-])c1cccc(Br)c1	11	·	·	·	3
Cc1ccc(-c2nn(-c3ccccc3)cc2C(=O)NCCCN2CCOCC2)cc1	-39	-15	31*	0	7
COc1ccc(CNC(=O)Cn2c(=O)oc3cc(S(=O)(=O)N4CCCCCC4)ccc32)cc1	·	-5	·	·	·
COc1ccc(-c2cc3nc(C)cc(N4CC(C)CC(C)C4)n3n2)cc1 (centres undefined)	-2	40*	-16	0	-1
O=C(Nc1cnn(Cc2c(Cl)cccc2Cl)c1)C(c1ccccc1)c1ccccc1	1	33*	16	0	-1
COc1cccc(NC(=O)Cn2c(CCC(=O)O)ccc2-c2ccccc2)c1	-6	34*	4	1	-4
Cc1ccc(C(=O)NCCc2nnc3ccc(SCC(=O)Nc4ccccc4C)nn23)cc1	-6	3	41*	0	0
O=C(Cc1ccc(Cl)cc1)Nc1ccc(-c2cc3ccccc3oc2=O)c(Cl)c1	10	8	46*	0	-6
CC1(C(=O)NS(=O)(=O)c2ccccc2Cl)CCN1C(=O)CCc1cccs1 (centres undefined)	2	·	·	·	-7
NC(=O)c1ccc(N=Cc2c(O)ccc3ccccc23)cc1	0	·	·	·	-2
O=C(Nc1cccc(Cl)c1)NC1CC2CCC(C1)N2Cc1ccco1 (centres undefined)	-4	-35	64*	1	1
COc1ccccc1OCCCCN1CCN(c2ccccc2OC)CC1	-36	7	4	1	-3
OCCCN1CCN(CCCOc2ccccc2-c2ccccc2)CC1	-33	-29	53*	0	-5
COc1ccc(CSc2nc(C)cc(=O)[nH]2)cc1Br	0	2	3	1	-1
CCCCCNC(=O)C1CC=CCC1C(=O)O (centres undefined)	6	6	36*	1	1
SMILES	D2 PAM-1	D2 PAM-2	D2 antagonist	D2 ag-1	D2 ag-2
CN(C)C=NC(=O)c1cc(C(=O)c2ccc(F)cc2)c[nH]1	-5	-1	5	0	-1
C/C(Cn1cnc([N+](=O)[O-])n1)=N\NC(=O)c1ccccc1	2	-9	-7	-1	-1
O=C(CN1CCN(c2ccccc2)CC1)N1CCc2ccccc21	-24	-25	-12	1	1
COc1ccc(C2N(C(=O)C(F)(F)F)C(C)CN2S(=O)(=O)c2ccc(C)cc2)cc1 (centres undefined)	-6	-9	35*	1	1
CN(C)c1ccc(-c2nnc(SCC3CCCO3)n2C)cc1 (centres undefined)	-6	3	32*	0	1
CCN1CCCC1CNC(=O)c1[nH]c2ccc(OC)cc2c1C (centres undefined)	-22	-35	40*	·	-5
Cc1ccc(CCNC(=O)CCN2N=C(c3ccc(C)cc3)CCC2=O)cc1	·	9	·	·	·
Cc1ccccc1OCCN1C(=O)C(=O)c2cccc(C)c21	-66	2	-1	2	-17
COc1cc(NC(=O)c2cc(-c3ccccc3)on2)cc(OC)c1OC	-23	-3	-1	-1	-4
COc1ccccc1OCC(=O)Nc1ccc2c(c1)OCO2	-7	0	32*	0	-8
CC12CCC(O)CC1=CCC1C2CCC2(C)c3[nH]ncc3CC12 (centres undefined)	9	·	·	·	4
Cc1ccc(NC(=O)CS(=O)(=O)c2cn(C)c3ccccc23)c(C)c1	-5	8	16	-1	-1
CC(C)N(C(=O)CSc1nnc(CNc2ccc(F)cc2)o1)C(C)C	8	77*	-14	1	2
c1csc(C(c2nnnn2C2CCCC2)N2CCCC3(CCCCC3)C2)c1 (centres undefined)	-2	7	31*	0	0
O=C(COC(=O)CCNS(=O)(=O)c1ccccc1F)Nc1nnc(-c2ccccc2)o1	9	-8	32*	-1	-6
C[C@H](O)C#Cc1ccc2c(c1)O[C@@H](CN(C)Cc1ccc(-c3ccccc3)cc1)[C@H](C)CN([C@@H](C)CO)S2(=O)=O	-7	·	·	·	-4
c1nc(N2CCCC2)c2[nH]cnc2n1	-7	-1	-10	-1	-3
CCOc1nc(C)ccc1-c1noc(-c2ccco2)n1	-10	35*	-13	0	-1
CCOC(=O)N1CCN(C(=O)c2ccc3nc(N4CCCCC4)sc3c2)CC1	4	10	12	0	2
Cc1c(O)ccc(NS(=O)(=O)c2ccccc2)c1C	-2	10	12	0	0
CCOC(=O)C1(Cc2ccccc2C(F)(F)F)CCN(C2CCSC2)CC1 (centres undefined)	-14	-24	50*	1	-1
Cc1ccc(NS(=O)(=O)c2cc(Br)cnc2N)cc1C	-8	6	-27	0	5
COc1ccc(-c2cn3cccnc3n2)cc1NC(=O)Nc1ccc(Cl)cc1	·	7	·	1	·
O=C(Nc1cccc(Oc2ccccc2)c1)c1ccc(-n2cncn2)c2ccoc12	6	·	·	·	6
C/C(=N\NC(=O)c1nnn(-c2nonc2N)c1-c1cccs1)c1ccc(C)cc1	1	7	11	8	-9
SMILES	D2 PAM-1	D2 PAM-2	D2 antagonist	D2 ag-1	D2 ag-2
CCN(CC)C(=O)C1=C(C)Nc2nc3ccccc3n2C1c1cccc(Cl)c1 (centres undefined)	·	·	·	1	·
O=C(Nc1ccc(Cl)cc1)c1ccc2ncsc2c1	-5	-20	40*	0	?
COc1ccc(OC)c(/C=N/NC(=O)CCCC(=O)Nc2cccc(Br)c2)c1	-12	-4	68*	1	-2
CC(C)CC1=NN2C(=N)/C(=C\c3coc4ccccc4c3=O)C(=O)N=C2S1	4	2	-4	13	3
CCn1c(=O)c2cc(C(=O)N(CC(C)C)CC(C)C)sc2c2ccccc21	·	13	·	0	·
O=C(NCc1ccc(F)cc1)c1cc2sccc2n1Cc1ccc(F)cc1	·	31*	-5	1	·

Screening data (PubChem BioAssay)
